This excerpt belongs to a sample that is enriched for the strongest signals.
Experiments:
Assay in all cases: glycan array binding signal (z-score within array); higher = stronger binding
[1] = test system: Neu5Ac(a2-3)Gal(b1-4)[Fuc(a1-3)]GlcNAc(b1-3)GalNAc; conditions: glycan notation: IUPAC condensed, linker removed
How it was run: (§1)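 Arrays were curated from the Consortium for Functional Glycomics database, 3228 in total, and kept only where the protein sequence was available. Binding is expressed as a within-array Z-score. This score was averaged across arrays of the same protein sequence at different concentrations or buffers and across linkers, and negative values can be read as non-binding.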

[2] = test system: Neu5Ac(a2-3)Gal(b1-4)[Fuc(a1-3)]GlcNAc(b1-6)[Gal(b1-3)]GalNAc; conditions: glycan notation: IUPAC condensed, linker removed
How it was run: as §1

[3] = test system: Neu5Ac(a2-3)Gal6S(b1-4)GlcNAc; conditions: glycan notation: IUPAC condensed, linker removed
How it was run: as §1

[4] = test system: Neu5Ac(a2-3)Gal(b1-4)[Fuc(a1-3)]GlcNAc6S; conditions: glycan notation: IUPAC condensed, linker removed
How it was run: as §1

[5] = test system: Neu5Ac(a2-3)Gal(b1-4)GlcNAc; conditions: glycan notation: IUPAC condensed, linker removed
How it was run: as §1

[6] = test system: Neu5Ac(a2-3)Gal(b1-4)[Fuc(a1-3)]GlcNAc(b1-3)Gal(b1-4)[Fuc(a1-3)]GlcNAc(b1-3)Gal(b1-4)[Fuc(a1-3)]GlcNAc; conditions: glycan notation: IUPAC condensed, linker removed
How it was run: as §1

[7] = test system: Neu5Ac(a2-3)Gal(b1-4)[Fuc(a1-3)]GlcNAc(b1-3)Gal; conditions: glycan notation: IUPAC condensed, linker removed
How it was run: as §1

[8] = test system: Neu5Ac(a2-3)Gal(b1-4)GlcNAc(b1-3)Gal(b1-4)GlcNAc(b1-3)Gal(b1-4)GlcNAc; conditions: glycan notation: IUPAC condensed, linker removed
How it was run: as §1

[9] = test system: Neu5Ac(a2-3)Gal(b1-4)GlcNAc(b1-3)Gal(b1-4)GlcNAc; conditions: glycan notation: IUPAC condensed, linker removed
How it was run: as §1

[10] = test system: Neu5Ac(a2-3)Gal(b1-4)[Fuc(a1-3)]GlcNAc; conditions: glycan notation: IUPAC condensed, linker removed
How it was run: as §1

[11] = test system: Neu5Ac(a2-3)Gal(b1-4)GlcNAc(b1-6)[Neu5Ac(a2-3)Gal(b1-3)]GalNAc; conditions: glycan notation: IUPAC condensed, linker removed
How it was run: as §1

[12] = test system: Neu5Ac(a2-3)Gal(b1-4)GlcNAc6S; conditions: glycan notation: IUPAC condensed, linker removed
How it was run: as §1

[13] = test system: Neu5Ac(a2-3)Gal(b1-4)GlcNAc(b1-3)Gal; conditions: glycan notation: IUPAC condensed, linker removed
How it was run: as §1

[14] = test system: Neu5Ac(a2-3)Gal(b1-4)GlcNAc(b1-6)GalNAc; conditions: glycan notation: IUPAC condensed, linker removed
How it was run: as §1

[15] = test system: Neu5Ac(a2-3)Gal(b1-4)GlcNAc(b1-3)Gal(b1-4)GlcNAc(b1-3)[Neu5Ac(a2-3)Gal(b1-4)GlcNAc(b1-3)Gal(b1-4)GlcNAc(b1-6)]GalNAc; conditions: glycan notation: IUPAC condensed, linker removed
How it was run: as §1

[16] = test system: Neu5Ac(a2-3)Gal(b1-4)GlcNAc(b1-3)[Neu5Ac(a2-3)Gal(b1-4)GlcNAc(b1-6)]GalNAc; conditions: glycan notation: IUPAC condensed, linker removed
How it was run: as §1

Neu5Ac(a2-3)Gal(b1-4)Glc = conditions: glycan notation: IUPAC condensed, linker removed; mutation: R125K
How it was run: as §1

[17] = test system: Neu5Ac(a2-3)Gal(b1-4)[Fuc(a1-3)]GlcNAc(b1-3)Gal(b1-4)GlcNAc; conditions: glycan notation: IUPAC condensed, linker removed; mutation: R125K
How it was run: as §1

[18] = test system: Neu5Ac(a2-3)Gal(b1-4)GlcNAc(b1-3)Gal(b1-4)[Fuc(a1-3)]GlcNAc; conditions: glycan notation: IUPAC condensed, linker removed
How it was run: as §1

[19] = test system: Neu5Ac(a2-3)Gal(b1-4)GlcNAc(b1-6)[Gal(b1-3)]GalNAc; conditions: glycan notation: IUPAC condensed, linker removed
How it was run: as §1

Sequence of Neurocan (Homo sapiens), O14594 (O14594 other isoform, or with tags, fused parts or gaps): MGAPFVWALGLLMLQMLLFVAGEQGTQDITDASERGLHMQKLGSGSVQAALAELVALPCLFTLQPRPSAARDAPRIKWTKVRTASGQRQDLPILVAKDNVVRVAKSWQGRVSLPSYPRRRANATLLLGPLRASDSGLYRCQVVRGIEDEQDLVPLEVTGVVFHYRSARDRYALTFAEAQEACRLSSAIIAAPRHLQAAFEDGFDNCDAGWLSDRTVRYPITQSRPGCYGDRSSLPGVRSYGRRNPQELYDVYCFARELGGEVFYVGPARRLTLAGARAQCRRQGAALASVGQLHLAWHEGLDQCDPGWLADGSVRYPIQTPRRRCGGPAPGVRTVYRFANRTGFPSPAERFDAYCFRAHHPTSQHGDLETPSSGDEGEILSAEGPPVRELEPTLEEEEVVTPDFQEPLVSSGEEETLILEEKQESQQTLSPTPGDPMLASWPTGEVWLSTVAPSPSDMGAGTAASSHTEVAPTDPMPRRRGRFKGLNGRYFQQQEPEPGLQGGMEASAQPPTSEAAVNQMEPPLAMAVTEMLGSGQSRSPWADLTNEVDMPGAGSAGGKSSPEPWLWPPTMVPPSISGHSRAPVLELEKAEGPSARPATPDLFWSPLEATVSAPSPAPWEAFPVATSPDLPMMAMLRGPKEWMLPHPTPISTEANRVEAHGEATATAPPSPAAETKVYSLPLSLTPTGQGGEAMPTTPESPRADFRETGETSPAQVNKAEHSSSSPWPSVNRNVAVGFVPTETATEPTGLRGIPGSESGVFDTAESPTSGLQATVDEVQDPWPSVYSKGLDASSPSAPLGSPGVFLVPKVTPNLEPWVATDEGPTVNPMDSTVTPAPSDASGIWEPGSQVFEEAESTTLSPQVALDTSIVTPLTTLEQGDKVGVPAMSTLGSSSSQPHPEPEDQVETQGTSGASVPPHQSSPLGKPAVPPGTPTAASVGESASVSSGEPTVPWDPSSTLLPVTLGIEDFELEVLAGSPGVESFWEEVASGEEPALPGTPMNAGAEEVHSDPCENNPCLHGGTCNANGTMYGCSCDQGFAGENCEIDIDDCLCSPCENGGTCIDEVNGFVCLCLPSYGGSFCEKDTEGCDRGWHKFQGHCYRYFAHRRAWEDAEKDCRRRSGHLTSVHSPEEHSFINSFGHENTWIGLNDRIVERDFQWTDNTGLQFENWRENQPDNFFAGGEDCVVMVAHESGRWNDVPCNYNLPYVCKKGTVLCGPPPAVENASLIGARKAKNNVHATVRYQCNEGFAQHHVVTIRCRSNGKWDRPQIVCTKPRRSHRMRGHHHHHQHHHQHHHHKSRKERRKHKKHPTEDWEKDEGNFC
Sequence of 6RG (Lolium perenne) (chain, as listed by the source): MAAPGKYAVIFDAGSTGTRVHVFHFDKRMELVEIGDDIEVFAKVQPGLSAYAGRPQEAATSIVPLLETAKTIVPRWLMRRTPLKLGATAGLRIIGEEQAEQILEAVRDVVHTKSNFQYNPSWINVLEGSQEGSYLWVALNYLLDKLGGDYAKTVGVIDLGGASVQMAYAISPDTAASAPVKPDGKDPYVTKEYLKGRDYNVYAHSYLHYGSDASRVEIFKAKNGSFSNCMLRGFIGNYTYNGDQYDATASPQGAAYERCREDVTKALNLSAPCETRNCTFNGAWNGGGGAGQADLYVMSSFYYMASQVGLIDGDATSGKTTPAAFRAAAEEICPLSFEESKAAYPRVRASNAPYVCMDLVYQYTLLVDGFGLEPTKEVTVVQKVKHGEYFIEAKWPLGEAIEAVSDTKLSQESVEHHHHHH
Sequence of C3b (Homo sapiens), P01024 (P01024 23-667): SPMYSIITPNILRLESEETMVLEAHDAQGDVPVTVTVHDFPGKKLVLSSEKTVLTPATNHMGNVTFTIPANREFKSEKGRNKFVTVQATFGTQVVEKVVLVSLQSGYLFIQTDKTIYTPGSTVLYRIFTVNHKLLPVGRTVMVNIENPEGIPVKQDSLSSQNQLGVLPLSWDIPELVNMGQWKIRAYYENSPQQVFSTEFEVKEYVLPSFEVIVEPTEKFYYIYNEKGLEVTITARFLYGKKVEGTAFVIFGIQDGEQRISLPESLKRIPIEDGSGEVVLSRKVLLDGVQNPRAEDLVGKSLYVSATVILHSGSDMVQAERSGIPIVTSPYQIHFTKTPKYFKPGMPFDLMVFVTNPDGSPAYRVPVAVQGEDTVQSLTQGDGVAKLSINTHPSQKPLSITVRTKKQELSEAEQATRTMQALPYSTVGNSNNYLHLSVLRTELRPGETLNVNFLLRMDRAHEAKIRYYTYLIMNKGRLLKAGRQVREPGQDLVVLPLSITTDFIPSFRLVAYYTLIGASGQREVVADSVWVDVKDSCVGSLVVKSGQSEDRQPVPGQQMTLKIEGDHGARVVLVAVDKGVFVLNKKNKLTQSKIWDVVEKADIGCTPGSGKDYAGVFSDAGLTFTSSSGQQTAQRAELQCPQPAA
Sequence of PILRa (Mus musculus), Q2YSF3 (Q2YSF3 entry or part of it): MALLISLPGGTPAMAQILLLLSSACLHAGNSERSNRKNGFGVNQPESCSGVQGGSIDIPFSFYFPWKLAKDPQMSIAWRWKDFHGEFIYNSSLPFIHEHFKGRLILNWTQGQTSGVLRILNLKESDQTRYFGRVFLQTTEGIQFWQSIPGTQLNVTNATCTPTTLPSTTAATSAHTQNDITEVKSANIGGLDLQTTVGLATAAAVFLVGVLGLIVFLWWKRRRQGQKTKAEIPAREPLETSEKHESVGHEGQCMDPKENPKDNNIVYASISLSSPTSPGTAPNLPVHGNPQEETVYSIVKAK
Sequence of CHI3L1 (Homo sapiens), P36222 (P36222 whole entry): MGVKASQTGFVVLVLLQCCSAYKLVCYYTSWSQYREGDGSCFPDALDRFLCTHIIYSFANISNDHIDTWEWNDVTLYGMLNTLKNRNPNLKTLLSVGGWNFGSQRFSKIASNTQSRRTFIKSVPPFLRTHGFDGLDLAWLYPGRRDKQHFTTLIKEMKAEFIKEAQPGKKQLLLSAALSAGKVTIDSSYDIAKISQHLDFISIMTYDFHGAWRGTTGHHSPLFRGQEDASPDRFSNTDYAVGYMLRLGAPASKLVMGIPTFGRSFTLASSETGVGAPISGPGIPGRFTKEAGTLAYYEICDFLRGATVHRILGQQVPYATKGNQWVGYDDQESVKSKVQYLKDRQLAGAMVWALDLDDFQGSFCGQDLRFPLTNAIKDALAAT
Sequence of Avaren (Actinomycete K97) (chain, as listed by the source): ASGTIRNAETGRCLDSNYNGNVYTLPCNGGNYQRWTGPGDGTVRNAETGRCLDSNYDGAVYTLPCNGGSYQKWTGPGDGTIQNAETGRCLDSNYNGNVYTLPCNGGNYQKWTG
Sequence of wLAT-1A (Homo sapiens), Q01650 (Q01650 whole entry): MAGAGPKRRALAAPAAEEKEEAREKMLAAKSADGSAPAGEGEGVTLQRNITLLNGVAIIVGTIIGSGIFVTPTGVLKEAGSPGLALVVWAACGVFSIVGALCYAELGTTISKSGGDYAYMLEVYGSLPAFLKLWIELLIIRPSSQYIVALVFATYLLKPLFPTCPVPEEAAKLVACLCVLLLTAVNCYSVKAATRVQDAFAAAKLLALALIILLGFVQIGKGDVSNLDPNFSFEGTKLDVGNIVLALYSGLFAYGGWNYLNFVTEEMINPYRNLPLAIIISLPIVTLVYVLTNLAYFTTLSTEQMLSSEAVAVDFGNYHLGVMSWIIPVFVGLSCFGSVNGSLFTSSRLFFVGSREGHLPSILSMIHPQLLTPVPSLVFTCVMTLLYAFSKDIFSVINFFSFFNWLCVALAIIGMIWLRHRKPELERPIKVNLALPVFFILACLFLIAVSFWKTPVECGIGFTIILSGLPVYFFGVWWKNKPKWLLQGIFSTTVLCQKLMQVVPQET
Sequence of Aggrecan (Rattus norvegicus), NP_071526 (chain, as listed by the source): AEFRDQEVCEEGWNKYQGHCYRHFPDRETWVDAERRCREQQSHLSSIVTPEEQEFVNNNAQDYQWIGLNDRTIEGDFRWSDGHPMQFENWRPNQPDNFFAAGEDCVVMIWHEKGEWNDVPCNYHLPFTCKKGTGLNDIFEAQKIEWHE
Sequence of 6RG (Lolium perenne), B9U140 (B9U140 entry or part of it): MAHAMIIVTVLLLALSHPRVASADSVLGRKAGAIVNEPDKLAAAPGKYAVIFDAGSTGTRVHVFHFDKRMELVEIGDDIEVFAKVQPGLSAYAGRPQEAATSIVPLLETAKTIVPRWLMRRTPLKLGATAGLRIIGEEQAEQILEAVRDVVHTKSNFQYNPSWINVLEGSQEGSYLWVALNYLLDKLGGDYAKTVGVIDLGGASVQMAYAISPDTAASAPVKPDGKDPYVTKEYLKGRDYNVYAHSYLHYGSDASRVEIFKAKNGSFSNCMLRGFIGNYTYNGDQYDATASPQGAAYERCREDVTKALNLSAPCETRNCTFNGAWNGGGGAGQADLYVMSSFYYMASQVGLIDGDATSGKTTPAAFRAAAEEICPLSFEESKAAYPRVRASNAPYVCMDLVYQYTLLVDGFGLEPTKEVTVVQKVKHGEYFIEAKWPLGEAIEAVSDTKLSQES
Sequence of PILRb (Mus musculus), Q2YSF2 (Q2YSF2 entry or part of it): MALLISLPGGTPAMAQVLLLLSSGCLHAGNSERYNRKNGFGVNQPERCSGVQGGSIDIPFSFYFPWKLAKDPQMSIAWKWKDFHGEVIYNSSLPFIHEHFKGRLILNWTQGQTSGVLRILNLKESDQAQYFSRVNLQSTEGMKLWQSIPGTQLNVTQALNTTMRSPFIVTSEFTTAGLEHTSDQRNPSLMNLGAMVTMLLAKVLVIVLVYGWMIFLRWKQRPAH
Sequence of CHT (Homo sapiens) (chain, as listed by the source): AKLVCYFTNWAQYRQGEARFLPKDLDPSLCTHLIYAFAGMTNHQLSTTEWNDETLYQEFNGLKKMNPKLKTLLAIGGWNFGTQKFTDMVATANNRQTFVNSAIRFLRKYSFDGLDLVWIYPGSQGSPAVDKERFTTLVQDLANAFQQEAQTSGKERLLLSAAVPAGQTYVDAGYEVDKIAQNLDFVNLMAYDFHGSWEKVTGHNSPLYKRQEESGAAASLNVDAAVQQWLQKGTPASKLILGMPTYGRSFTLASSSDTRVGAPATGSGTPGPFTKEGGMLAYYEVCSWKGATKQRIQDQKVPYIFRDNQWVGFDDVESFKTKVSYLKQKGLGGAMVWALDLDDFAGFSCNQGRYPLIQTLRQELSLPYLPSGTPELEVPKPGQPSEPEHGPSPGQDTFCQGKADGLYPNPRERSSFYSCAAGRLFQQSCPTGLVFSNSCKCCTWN

## Neurocan (Homo sapiens), O14594
[1]
  glycan array binding signal (z-score): 4.45
[2]
  glycan array binding signal (z-score): 3.52
[3]
  glycan array binding signal (z-score): -1.3

## Regenerating Gene IV (Homo sapiens), Q9BYZ8
[2]
  glycan array binding signal (z-score): 0.692

## 6RG (Lolium perenne), B9U140
[3]
  glycan array binding signal (z-score): 1.4

## PILRb (Mus musculus), Q2YSF2
[4]
  glycan array binding signal (z-score): -0.229

## HARE (Homo sapiens), Q8WWQ8
[5]
  glycan array binding signal (z-score): -0.41

## Aggrecan (Rattus norvegicus), NP_071526
[6]
  glycan array binding signal (z-score): -0.136

## CHI3L1 (Homo sapiens), P36222
[1]
  glycan array binding signal (z-score): -0.075
[7]
  glycan array binding signal (z-score): -0.104

## C3b (Homo sapiens), P01024
[8]
  glycan array binding signal (z-score): 0.362
[9]
  glycan array binding signal (z-score): -0.787
[10]
  glycan array binding signal (z-score): 0.03

## PILRa (Mus musculus), Q2YSF3
[9]
  glycan array binding signal (z-score): 1.21
[11]
  glycan array binding signal (z-score): -0.272

## CHT (Homo sapiens)
[12]; mutation: D138V, E140I
  glycan array binding signal (z-score): -0.118

## wLAT-1A (Homo sapiens), Q01650
[3]
  glycan array binding signal (z-score): 0.097

## MpAFP RI GFP (Marinomonas primoryensis)
[13]
  glycan array binding signal (z-score): -0.665
[14]
  glycan array binding signal (z-score): -0.342
[2]
  glycan array binding signal (z-score): 0.494
[3]
  glycan array binding signal (z-score): -0.72

## Siglec-8 (Homo sapiens), Q9NYZ4
[8]; mutation: R125K
  glycan array binding signal (z-score): -0.378
[15]
  glycan array binding signal (z-score): -0.138
[16]
  glycan array binding signal (z-score): -0.207
Neu5Ac(a2-3)Gal(b1-4)Glc
  glycan array binding signal (z-score): 6.29
[17]
  glycan array binding signal (z-score): -0.182
[7]; mutation: R125K
  glycan array binding signal (z-score): 0.14
[4]; mutation: R125K
  glycan array binding signal (z-score): -0.382
[3]
  glycan array binding signal (z-score): 16.9

## Avaren (Actinomycete K97)
[11]
  glycan array binding signal (z-score): -0.138
[12]
  glycan array binding signal (z-score): -0.116

## 6RG (Lolium perenne)
[18]
  glycan array binding signal (z-score): -0.244
[19]
  glycan array binding signal (z-score): -0.075
[4]
  glycan array binding signal (z-score): -0.352

— the supplement of paper PMC8728848
